DUSP3 inh – DUSP3 (human) phosphatase inhibition; inhibition, % at 13.3 µM; 290,000 compounds, 0.52% hits; P51452; recombinant VHR phosphatase, pNPP absorbance; in the data active means inhibition above about 50%
Target sequence (P51452 whole entry, looked up): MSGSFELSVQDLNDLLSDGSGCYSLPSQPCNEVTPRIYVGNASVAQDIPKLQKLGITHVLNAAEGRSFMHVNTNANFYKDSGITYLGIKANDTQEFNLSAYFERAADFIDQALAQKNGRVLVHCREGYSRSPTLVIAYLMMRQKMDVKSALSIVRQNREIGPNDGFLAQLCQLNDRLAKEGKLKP
Bead autofluor – counter-screen for toxin protease inhibitors: compound fluorescence; compound autofluorescence counterscreen, microsphere flow cytometry; active compounds read high; fluorescence intensity (test concentration not listed); 360,000 compounds, 3.1% hits; AID 624483; in the data active means fluorescence intensity above about 16000; inconclusive means no clear call, values can overlap the other calls
BoNT-F LC inh – blocks Botulinum neurotoxin F light chain protease; inhibition, % at 10 µM; AID 588497; Multiplex microsphere protease cleavage assay, flow cytometry; 360,000 compounds, 0.22% hits; in the data active means inhibition above about 35%, passing the limit was not always enough; inconclusive means no clear call, values can overlap the other calls; further: plate controls were buffer without enzyme for full effect and enzyme alone for no effect
MazF activator – activators of E. coli MazEF toxin-antitoxin RNase. 350,000 compounds, 0.32% hits. activation, % at 20 µM. FAM/BHQ RNA-DNA oligo cleavage fluorescence, 5 h; in the data active means activation above about 50%
Target sequence (P0AE70 whole entry, looked up): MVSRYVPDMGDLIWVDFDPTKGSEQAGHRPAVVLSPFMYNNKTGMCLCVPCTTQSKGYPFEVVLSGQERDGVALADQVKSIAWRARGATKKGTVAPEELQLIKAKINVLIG
Anthrax LF prot – inhibitors of Bacillus anthracis lethal factor protease; multiplex microsphere protease cleavage assay, LF; inhibition, % at 10 µM; 360,000 compounds, 0.12% hits; AID 588501; further: plate controls were buffer without enzyme for full effect and enzyme alone for no effect
BoNT-A LC inh2 – blocks Botulinum neurotoxin A light chain protease | multiplex microsphere protease substrate cleavage, flow cytometry | inhibition, % at 10 µM | 360,000 compounds, 0.17% hits; further: plate controls were buffer without enzyme for full effect and enzyme alone for no effect
* hit, by the source's call; ? = inconclusive; . = no result given. A selection: hits, their analogues and other compounds. The true share with any hit is near 4%. Unless noted, no stated cut-off is given here; in the data, active means inhibition above about 30%; inconclusive means no clear call, values can overlap the other calls; inactive means below that.

SMILES	DUSP3 inh	Bead autofluor	BoNT-F LC inh	MazF activator	Anthrax LF prot	BoNT-A LC inh2
C=CCc1ccc(OCCn2nnc3ccccc32)c(OC)c1	56*	3703	9	-4	10	-1
Cc1ccc(NC(=O)C2C(C(=O)O)C3C=CC2C32CC2)cc1 (stereo not drawn)	29	19275*	1	-2	-9	0
Cc1cccc(-n2nnc(C(=O)NC3CCCc4ccccc43)c2N)c1 (stereo not drawn)	52*	3827	-16	-5	-6	-1
Cc1ccc(S(=O)(=O)N2c3cc(C)ccc3OCC2C(C)(C)C)cc1 (stereo not drawn)	14	4511	-23	-8	2	-1
Cc1ccc(Sc2ccc([N+](=O)[O-])cc2[N+](=O)[O-])nc1	-5	2531	-2	7	-2	-1
COc1ccc(-n2c(=O)[nH]c3c(C(N)=O)nc(C4CCCCC4)nc32)cc1	21	3830	-10	-9	-1	-2
Cc1cc2c(c(=O)n1CCN(C)C)C(c1ccc(Br)cc1)C(C#N)=C(N)O2 (stereo not drawn)	7	3269	2	-2	-2	0
CN(C)c1ccc(N=Cc2nc(-c3ccccc3)oc2OC(=O)c2cccc(Cl)c2)cc1	33	2404	5	126*	-2	1
CCN1CCc2c(sc(N)c2C#N)C1	6	4553	-26	6	-1	11
COc1ccc(S(=O)(=O)Nc2c(C)n(C)n(-c3ccccc3)c2=O)cc1Br	3	3820	-7	12	-10	-2
CCNC(=O)CC1C(=O)N(c2ccc(F)cc2)C(=O)N1CCc1ccc(OC)cc1 (stereo not drawn)	10	20994*	-1	-1	-1	-1
O=[N+]([O-])c1ccc(-c2ccc(/C=N/c3c(-c4ccco4)nc4ccccn34)o2)c(Cl)c1	-7	.	.	.	.	.
CCOc1ccccc1NC(=O)CNC(=O)N1CC(=O)Nc2ccccc21	51*	5744	4	3	-2	-1
Cc1csc(NC(=O)C2CCN(C(=O)CSc3nnc(C)n3Cc3ccccc3)CC2)n1	50	20510*	-6	1	1	?
COc1ccccc1C(=O)N1CCC(C(=O)c2ccc(F)cc2)CC1	19	19021*	3	-9	-21	4
Cc1ccccc1NC(=S)N(C)C1(c2ccccc2Cl)CCCCC1=O (stereo not drawn)	25	23061*	0	2	-1	2
COc1ccc(OC)c(N2C(=O)C(Cl)=C(N3CCCCC3)C2=O)c1	-5	21020*	9	3	2	9
CC(=O)c1ccc(N2CCN(CC(=O)NCc3ccccc3)CC2)cc1	.	3674	3	6	-4	-4
Cc1cccc(N2CCN(CCCNC(=O)C3CCCN(c4ncnc5c4nc4n5CCCCC4)C3)CC2C)c1 (stereo not drawn)	13	4937	-5	6	1	1
C/C(=N/NS(=O)(=O)c1ccccc1)c1c[nH]c2ccccc12	2	4092	-6	23	-1	2
Cc1cccc(-c2nc(CS(=O)CC(=O)NCCCSC3CCCCC3)c(C)o2)c1 (stereo not drawn)	25	20646*	-2	-2	-3	?
CN1CCN(S(=O)(=O)c2ccc(Cl)cc2)CC1	8	3891	-2	6	-9	0
Cc1ccc(N(CN2CCCC2=O)C(=O)c2ccc(C)c(C)c2)cc1	5	21259*	3	-4	-1	?
COC(=O)[C@]12CCCCC=C1N(Cc1cccc3ccccc13)C(=O)[C@H](CC(=O)NCc1cccc3ccccc13)C2	.	5634	-1	.	-1	0
CCCOc1ccc2c3c(c(=O)oc2c1)CCCC3	33	2675	-1	2	1	0
SMILES	DUSP3 inh	Bead autofluor	BoNT-F LC inh	MazF activator	Anthrax LF prot	BoNT-A LC inh2
O=C(NNS(=O)(=O)c1ccc(Br)cc1)c1ccncc1	26	20766*	-2	2	-2	-2
Cc1ccccc1N(CC(=O)NCC1CCCO1)C(=O)C1(C)CC(=O)N=C2C=CC=CN21 (stereo not drawn)	-11	23341*	0	12	-2	0
COc1ccc(OC)c(NS(=O)(=O)c2cccs2)c1	35	22109*	5	5	-1	3
COc1cccc(N2C(=O)CC(=O)NC2=O)c1	30	23335*	-1	-8	-1	-1
CCN1C(=O)c2ccc(C(=O)O)cc2C1=O	9	3688	-29	-4	-8	-1
c1ccc(-c2cc3cc4c(cc3cn2)OCO4)cc1	.	3806	-2	2	-2	0
COC(=O)C1=CN(Cc2ccc(OC)cc2)C=C(C(=O)OC)C1c1cc(OC)c(OC)c(OC)c1	2	3899	41*	6	-2	-2
N#C/C(=C\c1ccccc1)C(=O)N1CCC(C(N)=O)CC1	20	3848	8	6	-2	2
O=C(CCNC(=O)c1ccc(Br)cc1)NCc1ccncc1	.	.	.	-7	.	.
COc1cc(C)ccc1OCc1cc(C(=O)N(Cc2nccn2C)C(C)C)no1	52*	5801	5	13	-1	0
CCCOc1ccc(N2C(=O)CC(N3CCN(CCN=CC4=C(O)CC(C)(C)CC4=O)CC3)C2=O)cc1 (stereo not drawn)	18	3928	2	-2	4	0
O=C(CNC(=O)/C=C/c1ccccc1)N=Nc1c(O)n(Cc2ccccc2)c2ccccc12	56*	.	.	.	.	.
Cc1oc(-c2ccccc2F)nc1CN1CCC(C(=O)NCc2ccco2)CC1	15	19776*	1	-8	2	?
CCN1C(=O)/C(=C\c2nc3ccccc3c(=O)n2CC)c2ccccc21	13	2038	-1	9	-2	0
COc1cccc(C(=O)NC2CCSC2=O)c1 (stereo not drawn)	-8	19865*	-1	5	-2	1
CCc1nnc(NC(=O)CCc2ccccc2OC)s1	19	4226	5	-21	-1	2
COC(=O)c1ccc(CSC2=NCCS2)cc1	-14	2909	-6	-3	-4	-1
O=C1CCC/C1=C/Nc1ccc2c(c1)OCO2	-7	8737	-9	8	-8	2
CN1CCN(S(=O)(=O)c2ccc3c(c2)OCCO3)CC1	-29	3088	-6	-1	-2	0
COC(=O)CC(NC(=O)c1ccco1)c1cccc2ccccc12 (stereo not drawn)	24	5164	-47	-3	-4	-1
CCCCn1c(=N)n(CC(O)COc2cccc(C)c2)c2ccccc21 (stereo not drawn)	19	23566*	-6	27	-4	-3

Assay outcomes as filed in PubChem.
